Bioassay records (PubChem BioAssay)
This is a sample that favours compounds with a hit; in the whole collection about 21% have one here.
Pf growth 96h – Primary qHTS for delayed death inhibitors of the malarial parasite plastid, 96 hour incubation; P. falciparum luciferase reporter growth, 96 h; Potency, µM (doses to about 28.7 µM), for the others: top-dose activity change, negative = inhibition, hits mostly inhibitors; 320,000 compounds, 6.9% hits; note: potency is the fitted concentration of half-maximal effect; % is set by controls: 0 for no effect and ±100 for the full control effect
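Delayed-death screen, second-generation endpoint: infected erythrocytes, 2% hematocrit, 0.05% parasitemia final; 96 hours at 37 C, 5% CO2; luciferase detection reagent; luminescence decrease equals reduced growth.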
Sm TGR inh – qHTS Assay for the Inhibitors of Schistosoma Mansoni Peroxiredoxins | Schistosoma mansoni thioredoxin glutathione reductase (TGR), Q962Y6 | purified TGR, DTNB reduction, TNB absorbance 405 nm | Potency, µM (doses to about 114 µM), without a hit: at the top dose activity change, negative = inhibition, most hits filed as inhibitors | 360,000 compounds, 3% hits | AID 485364, 2010; note: potency is the fitted concentration of half-maximal effect; % is set by controls: 0 for no effect and ±100 for the full control effect; nearly all actives have a fitted effect of over 60% in size
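TGR 20 nM + NADPH 100 uM (dispensed conc.), cpd preinc 15 min RT; start with NADPH (500 uM addition) then DTNB (15 mM addition). Kinetic TNB absorbance, 405 nm filter. Four-parameter Hill fit across titration.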
Pf growth 48h – Primary qHTS for delayed death inhibitors of the malarial parasite plastid, 48 hour incubation. P. falciparum luciferase growth in erythrocytes, 48 h. Potency, µM (titrated, usually from 28.7 µM), for the others: at the top dose activity change, negative = inhibition, most hits filed as inhibitors. 310,000 compounds, 5.9% hits. AID 504832, 2011; note: potency is the fitted concentration of half-maximal effect; % is set by controls: 0 for no effect and ±100 for the full control effect
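Luciferase-expressing parasites in RBCs, 2% Hct / 0.1% parasitemia final; RPMI 1640 + 0.5% Albumax; 37 C, 5% CO2, one generation; luminescence read-out, lower signal = inhibition.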
NS1 function inh – qHTS Assay for Inhibitors of Influenza NS1 Protein Function | AID 2326, 2010 | Potency, µM (series often up to 46.1 µM), without a hit: at the top dose activity, positive = more growth | 270,000 compounds, 0.4% hits; calls by dose curve; note: potency is the fitted concentration of half-maximal effect; actives are rising curves; nearly all actives have a fitted effect of over 50% in size
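Growth recovery, yeast-based: influenza A NS1 expressed in S. cerevisiae causes slow growth, and suppressors are detected by OD600. The parent strain without NS1 is used as positive control.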
Cycloheximide cs – Cycloheximide Counterscreen for Small Molecule Inhibitors of Shiga Toxin; cell reporter, cycloheximide protein synthesis inhibition counterscreen; max response, %; 300,000 compounds, 12% hits; in the data active = max response mostly above about 13%, no sharp cut-off; inactive = mostly below about 14%; note: read at 38.3 µM for the half of the compounds with a filed dose; 0% is about no effect
Shiga inhibitor – A qHTS for Small Molecule Inhibitors of Shiga Toxin. inhibition, % at 38.7 µM. Vero cells, Shiga toxin protein synthesis inhibition reporter. 290,000 compounds, 9.2% hits. AID 2315, 2010; in the data active = inhibition mostly above about 28%, no sharp cut-off; inactive = mostly below about 43%; note: 0% is about no effect
* marks the source's active call; other numbers are inactive results; ? = inconclusive; / = not tested or not shown. Unless noted, calls come from the whole dose curve; as a rule, active = well fitted curve in the direction sought with a large enough effect; inconclusive = small, poorly fitted or top-dose-only effect, or another doubt; inactive = no such curve, though single readings can be large; an effect the other way counts as inactive or inconclusive.

SMILES | Pf growth 96h | Sm TGR inh | Pf growth 48h | NS1 function inh | Cycloheximide cs | Shiga inhibitor
COc1ccc(C(=O)NCCCOC(C)C)cc1OC1CCN(C(C)=O)CC1 | -18% | 7% | -3% | -6% | 36* | 96*
CCOC(=O)c1cnc(-n2nc(C)cc2C)nc1NC(C)c1ccccc1 (centres undefined) | ? | 1% | 2.1µM* | -114% | -4 | 9
CCOc1ccc(S(=O)(=O)N2CCN(C(=O)c3ccco3)CC2)cc1 | -16% | 8% | 7% | -13% | -2 | -4
CC1(C)Cc2c(sc3nc4n(c(=O)c23)CCC4)CO1 | 22% | 0% | 13% | 9% | 8 | -1
CN(CCCC(=O)Nc1ccc(Br)cc1F)S(=O)(=O)c1ccccc1 | 6.6µM* | -5% | -4% | -22% | 7 | 20
N#CCC1c2ccccc2CCN1C(=O)Nc1cccc(C(F)(F)F)c1 (centres undefined) | ? | -4% | ? | 7% | 5 | -2
C[C@@H](SCc1ccccc1)C(=O)O | / | / | / | 1% | / | /
COc1ccc(NC2c3ccccc3C(=O)N2c2ccccn2)cc1 (centres undefined) | 12µM* | -6% | ? | -1% | 20* | 45*
CC1c2cccn2CCN1S(=O)(=O)c1ccc(F)cc1 (centres undefined) | -17% | ? | ? | / | / | /
CCCCN(C(=O)CN1CC(C)OC(C)C1)c1c(N)n(CC(C)C)c(=O)[nH]c1=O (centres undefined) | -14% | -10% | 8% | 4% | -2 | -8
O=c1nc(/C=C/c2ccc(O)c(O)c2)oc2ccccc12 | 23% | -35% | 26% | -1% | 25* | 38
CCOC(=O)CSc1nc2sc3c(c2c(=O)n1-c1ccc(C)cc1)CCN(C)C3 | 2.3µM* | -1% | 4.7µM* | 4% | 1 | -11
CCn1c(SCC(=O)OC)nnc1-c1c[nH]c2ccccc12 | 10% | 7% | 11% | -2% | 0 | -9
N/C(=N\OC(=O)COc1ccc(Br)cc1)c1ccncc1 | 32% | 4% | -17% | -1% | -3 | 19
Cc1ccc2cc(CN(CC3CCCO3)S(=O)(=O)c3cccc4nsnc34)c(=O)[nH]c2c1 (centres undefined) | -1% | -17% | 9.3µM* | -3% | -4 | -6
COc1ccc(N2CCN(S(=O)(=O)c3ccc(-n4cnnn4)c(C)c3)CC2)cc1 | 23% | 1% | 8% | 2% | -2 | -10
CCOC(=O)c1ccc(NC(=O)c2cc3c(=O)n(C)c4ccccc4c3n2C)cc1 | / | -1% | / | / | / | /
Cc1oc(-c2cccc(Cl)c2)nc1CN1CCC(C(=O)NCc2ccc(F)cc2)CC1 | / | 7% | / | / | / | /
O=C(NCc1cccs1)c1csc2c1CCCCC2 | ? | -22% | 35% | ? | 21* | 19
COc1ccc(C(=O)C[n+]2cccc(C)c2C)cc1[N+](=O)[O-] | 6% | -3% | 7.4µM* | -3% | 5 | 2
CCOC(=O)Nc1sc2c(c1C#N)CCC(C)C2 (centres undefined) | ? | -1% | 114% | -8% | 46* | 91*
c1ccc2c(C3=NNC(=NC4CCCCC4)SC3)c[nH]c2c1 | 15µM* | 0% | ? | ? | 36* | 26
CCOC(=O)N1CCc2c(sc(NCc3cccs3)c2C(=O)Nc2cc(Cl)ccc2OC)C1 | / | -34% | / | / | / | /
COc1ccc(NC(=O)C2CCN(S(=O)(=O)c3ccc4c(c3)CCCC(=O)N4)CC2)cc1OC | / | 13% | / | / | / | /
Cc1nn(CC(=O)NCc2ccc(Cl)cc2)c(C)c1[N+](=O)[O-] | 2% | 5% | -24% | ? | 2 | -9
SMILES | Pf growth 96h | Sm TGR inh | Pf growth 48h | NS1 function inh | Cycloheximide cs | Shiga inhibitor
COc1ccc2c(C)cc(N3CCOCC3)nc2c1 | 94% | -28% | 55% | -4% | 26* | 52*
Cc1ccc([N+](=O)[O-])cc1NC(=O)CSc1nncc2ccccc12 | -94% | 2% | -7% | 3% | 3 | -5
COc1ccc(-c2c(C)nc3c(-c4ccccn4)cnn3c2N)cc1 | 29% | -2% | 10% | -6% | 59* | 96*
COc1cc([C@H]2c3cc4c(cc3[C@@H](O[C@H]3O[C@H]5CO[C@@H](C)O[C@H]5[C@@H](O)[C@@H]3O)[C@@H]3COC(=O)[C@H]23)OCO4)cc(OC)c1O | 13µM* | / | 13µM* | / | / | /
CCN(CC(O)CON=C1c2ccccc2-c2ccccc21)S(=O)(=O)c1ccc(C)cc1 (centres undefined) | 2.3µM* | 19% | ? | -32% | -1 | -8
Cc1ccc(SCC(=O)NC2CC3CCC(C2)N3C)cc1 (centres undefined) | -24% | 8% | 2% | 8% | 10 | 3
